Only some compounds are listed: those with a hit (about 3.4% of all), similar ones and a draw of the others.
p47phox inh: p47phox/p22phox peptide binding inhibitors, primary screen, biochemical, uHTS, NADPH oxidase regulatory subunit; AID 1274, 2008; fluorescence polarization, 2 h; hit rate 0.53% among 220,000; inhibition, % at 24.7 µM
Mcl1-Noxa inh: Mcl-1/Noxa binding inhibitors, primary screen, biochemical, TR-FRET, 1536-well; hit rate 1.5% among 220,000; inhibition, % at 21.7 µM; AID 1022, 2008; TR-FRET Mcl-1/Noxa peptide binding, 2 h; Induced myeloid leukemia cell differentiation protein Mcl-1 (Homo sapiens), Q07820;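 active = compounds that cut the protein-peptide binding signal by more than 50% relative to plate controls in a single-dose test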;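 note: His-tagged Mcl-1 with rhodamine Noxa BH3 peptide and terbium anti-His antibody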
Mcl1 Bid PPI: Mcl-1/Bid binding inhibitors, primary screen, biochemical, TR-FRET, 1536-well; Induced myeloid leukemia cell differentiation protein Mcl-1 (Homo sapiens), Q07820; TR-FRET Mcl-1/Bid-Dy647 peptide binding; inhibition, % at 21.7 µM; hit rate 0.97% among 220,000;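 active = compounds that cut the binding signal by more than half at the single screening dose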;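 note: His-tagged Mcl-1 with europium anti-His antibody binding Bid BH3 peptide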
Mcl-1 Bim block: inhibitors of Bim peptide binding to Mcl-1, primary screen, biochemical, bead-based flow cytometry, multiplex; Induced myeloid leukemia cell differentiation protein Mcl-1 (Homo sapiens), Q07820; Bim peptide-Mcl-1 binding; inhibition, % at 10 µM; hit rate 0.1% among 190,000; AID 1009, 2008; in the data active = inhibition above about 40%
eIF4E 4G PPI: eIF4E–eIF4G protein interaction inhibitors, primary screen, biochemical, uHTS, TR-FRET, eIF4GI fragment; AID 782, 2007; TR-FRET eIF4E-eIF4GI(517-606) binding, 2 h; inhibition, % at 21.7 µM; hit rate 0.37% among 220,000
14-3-3 Bad PPI: inhibitors of 14-3-3 zeta/Bad binding, primary screen, biochemical, TR-FRET, bovine 14-3-3 zeta; 14-3-3 protein zeta/delta (Bos taurus), P63103; TR-FRET 14-3-3zeta/Dy647-pBad peptide displacement, 1 h; inhibition, % at 21.7 µM; hit rate 0.71% among 220,000;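 active = inhibition above about 70%, limit read from the data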
Target sequence (P63103 whole entry, looked up): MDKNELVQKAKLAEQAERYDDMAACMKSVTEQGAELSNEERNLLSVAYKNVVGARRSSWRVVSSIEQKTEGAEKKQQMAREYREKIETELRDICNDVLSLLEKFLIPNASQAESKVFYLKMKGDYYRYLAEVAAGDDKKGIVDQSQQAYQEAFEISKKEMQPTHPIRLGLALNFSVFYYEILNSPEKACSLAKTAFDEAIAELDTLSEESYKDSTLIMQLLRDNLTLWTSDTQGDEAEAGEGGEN
Each line names hits and unclear results; the compound was inactive in the other large screens; [ ] = remark or other dose.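 Rule for the calls, unless noted: active = inhibition above about 30% (limit read from the data); inactive = the rest.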

CCOc1ccc(NC(=O)CN2C(=O)/C(=C3\SC(=S)N(C4CCS(=O)(=O)C4)C3=O)c3ccccc32)cc1 (stereo not given)	p47phox inh 63, Mcl1-Noxa inh 68, Mcl1 Bid PPI 81 (no result: Mcl-1 Bim block)
COc1cc(C(c2nnnn2C2CCCC2)N2CCc3ccccc3C2)ccc1O (stereo not given)	Mcl1-Noxa inh 77
O=C1c2ccccc2C(=O)N1CC#CCN1CCN(C(c2ccccc2)c2ccccc2)CC1	Mcl1 Bid PPI 62
COc1ccc(-c2[nH]ncc2CN2CCC(C(=O)c3ccc(F)cc3)CC2)cc1	none (no result: Mcl-1 Bim block)
CCOC(=O)N1CCN(C(=O)/C=C/c2c(C)nn(-c3ccc(F)cc3)c2Cl)CC1	none
NC(=O)C1CCN(C(=O)COc2ccc3ccccc3c2)CC1	none
O=C1c2ccncc2C(=O)N1Cc1cccc(Cl)c1	none
Cc1ccc(N=c2ssnc2Cl)cc1	eIF4E 4G PPI 72[fluorescence artefact?]
CCCc1cc2c(=O)c(-c3nc4ccccc4s3)c(COCC(=O)O)oc2cc1O	Mcl1-Noxa inh 73
O=c1cc(N=Nc2ccc(Cl)cc2)[nH]c(=O)[nH]1	none (no result: Mcl-1 Bim block)
CC(C)(C)C1=CC(=O)C(=O)C(C(C)(C)C)=C1	Mcl1-Noxa inh 63
CN(C)CCCOc1cccc(Cl)c1	none
Cc1cc(-c2nnc(SCC(=O)c3ccc4c(c3)OCCO4)o2)no1	Mcl1-Noxa inh 59
CC1N(C)c2cccc3cccc(c23)N1C	Mcl1-Noxa inh 63
CCOC(=O)/C(C#N)=C\N(C)C	p47phox inh 40
CCCCOc1ccc(-c2ncc(N)cn2)cc1	none (no result: Mcl-1 Bim block)
COc1ccc(CCNC(=O)CSc2nc(C)nc3sccc23)cc1OC	none (no result: Mcl-1 Bim block)
O=C(NCCCO)Nc1ccc2nc(-c3ccco3)c(-c3ccco3)nc2c1	Mcl1-Noxa inh 101.5, Mcl1 Bid PPI 54.8, eIF4E 4G PPI 48.2
CS(=O)(=O)c1ccc2c(c1)sc1nc(=O)c(/C=C3/C=CC(=O)C(O)=C3)c(N)n12	Mcl1-Noxa inh 90 (no result: Mcl-1 Bim block)
Cc1ccc2nc(-c3ccc(NC(=O)COC(=O)c4ccc(=O)[nH]c4)cc3)sc2c1	Mcl1-Noxa inh 63
COc1cccc(C(=O)N2CCN(Cc3ccccn3)CC2)c1OC	Mcl1 Bid PPI 68
CC(C)N(C(=O)CSc1nnc(Cc2csc(Nc3ccccc3)n2)o1)C(C)C	none
COc1ccc(NC(=O)Cn2nnc(-c3ccccc3F)n2)cc1	p47phox inh 54
Cc1ccc(S(=O)(=O)N2CCOCC2)cc1NC(=O)CN1CCN(c2ccc(O)cc2)CC1	Mcl1-Noxa inh 52
O=C(O)c1ccc(N2CCCCC2)cc1	none
COc1ccc(Cl)c(N2CCN(CCCNC(=O)Nc3ccc(C)cc3)CC2)c1	Mcl1-Noxa inh 75.0
Cc1ccc(Nc2ncnc3c2oc2ccccc23)cc1	14-3-3 Bad PPI 72
COc1ccc(NC(=O)c2cc(-c3ccco3)nc3ccccc23)cc1S(=O)(=O)N1CCOCC1	Mcl1-Noxa inh 101.1, eIF4E 4G PPI 38.3 (no result: Mcl-1 Bim block)
C=CCC1(O)CC(c2ccco2)NC(c2ccco2)C1CCC (stereo not given)	14-3-3 Bad PPI 79
Cc1c(CCOC(=O)c2cc([N+](=O)[O-])cc([N+](=O)[O-])c2)sc[n+]1CCCCS(=O)(=O)[O-]	none
O=C(O)C1CC(c2ccc(F)cc2)=NO1 (stereo not given)	Mcl1-Noxa inh 63

Assay outcomes as filed in PubChem.
